Shown is part of a subset that was picked to be rich in hits.
MITF inhib – inhibitors of MITF. AID 2240. 0.28% of 37,000 active. TRPM1 promoter luciferase, luminescence, 24 h. inhibition, % (concentration not given with the values); in the data active = inhibition above about 85%; inconclusive = no clear call, values can overlap the other calls; inactive = below about 68%;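 also: human melanocyte line stably carrying TRPM1 promoter luciferase reporter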
BJeLR viability – lowers viability of BJeLR cells | 0.64% of 30,000 active | viability loss activity score, % (no concentration beside the values) | BJeLR fibroblasts viability, CellTiterGlo ATP luminescence, 48 h; HRASV12, hTERT and SV40 LT/ST transformed | AID 2275; in the data active = viability loss activity score above about 50%; inconclusive = no clear call, values can overlap the other calls; inactive = below about 35%;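 also: higher score means fewer live cells and less ATP luminescence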
Hedgehog inh – Sonic Hedgehog pathway inhibition. inhibition, % (concentration not given with the values). AID 2313. 2.1% of 22,000 active. Shh-LIGHT2 Gli-luciferase reporter, 30 h;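 active = mean inhibition across valid replicates above about 65%, limit read from the data; inconclusive = mean under the limit, yet half or more replicates past it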;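 also: pathway switched on by Shh-conditioned medium diluted 1 in 25 in low serum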
Of the large screens only hits and unclear results are named; the others gave an inactive call; ! = not active in a repeat.

CCCCC/C=C\C/C=C\C/C=C\C/C=C\CCCC(=O)O	none
Cc1ccc(N/C(=N/C(N)=S)c2ccccc2)cc1	none
O=C1CC(SCc2ccc(Cl)cc2)C(=O)N1c1ccc(Br)cc1 (stereo unspecified)	Hedgehog inh 93.6
CC1(C)C(=O)C=C[C@@]2(C)C1CC(=O)[C@@]1(C)C3=CC(=O)O[C@@H](c4ccoc4)[C@]3(C)CCC12 (stereo partly specified)	none
CCc1ccc(NC(=O)c2cc3c(=O)n(CC)c4ccccc4c3s2)cc1	none (no result: MITF inhib, Hedgehog inh)
COc1ccc(OCC(=O)Nc2cc(-c3nc4ccccc4s3)ccc2C)cc1	none (no result: BJeLR viability, Hedgehog inh)
CCCCCCCCCC/C=C\CCCCCCCc1cccc(O)c1C(=O)O	Hedgehog inh 103.1
COC(=O)C1=CO[C@@H](O[C@@H]2O[C@H](CO)[C@@H](O)[C@H](O)[C@H]2O)[C@H]2[C@@H]1C=CC21C=C([C@H](C)OC(=O)/C=C/c2ccc(O)cc2)C(=O)O1 (stereo partly specified)	none
Cn1cnc(S(=O)(=O)NCC2CCN(S(=O)(=O)c3ccccc3)CC2)c1	none (no result: MITF inhib, Hedgehog inh)
Cc1oc2c(c1C(=O)NCc1ccccc1)C(=O)c1ccccc1C2=O	Hedgehog inh 92.8
N#CCCN1CCn2c3ccc(C4CCCCC4)cc3c3cccc1c32	none (no result: MITF inhib, Hedgehog inh)
Cc1c(C2CCN(CCc3ccccc3)CC2)noc1-c1ccc(Cl)cc1	Hedgehog inh 77.2
COc1cc(/C=C/C(=O)CC(=O)/C=C/c2ccc(O)c(OC)c2)ccc1O	none
CC1(C)CCc2cc(-c3ccnc(=S)[nH]3)ccc2O1	Hedgehog inh 65.9
O=C(Nc1ccccc1)C1CCCCC1	none (no result: Hedgehog inh)
CCSc1nccc(-c2ccc3c(c2)CCC(C)(C)O3)n1	Hedgehog inh 77.6
CC(Oc1ccc(C(C)(C)C)cc1)C(=O)NCc1ccco1 (stereo unspecified)	none (no result: BJeLR viability, Hedgehog inh)
CN(C(=O)Cn1nc(Cc2cccnc2)c2ccccc2c1=O)C1CCCCC1	none (no result: MITF inhib, Hedgehog inh)
O=C(NCc1cccnc1)/C(=C\c1cccc(Oc2ccccc2)c1)S(=O)(=O)c1ccccc1	BJeLR viability 96.1 (no result: MITF inhib, Hedgehog inh)
CC(C)NC(=O)Nc1ccc2c(c1)C(=O)N([C@@H](C)CO)C[C@H](C)[C@H](CN(C)Cc1ccc(-c3ccccc3)cc1)O2	none
O=C1N=C(c2cccc(O)c2)c2ccccc2Nc2ccccc21	Hedgehog inh 86.3
CCCCCCCC/C=C\CCCCCCCc1cccc(O)c1C(=O)O	Hedgehog inh 66.0
O=C(ON1C(=O)c2ccccc2C1=O)C1CCCCC1	Hedgehog inh 69.8
C[C@@H]1CN([C@@H](C)CO)C(=O)c2cccc(NC(=O)Nc3ccc(F)cc3)c2O[C@@H]1CN(C)S(=O)(=O)c1ccc(F)cc1	none
COc1ccc(OC)c(/C=N/N2C(=O)C3C(C2=O)C2C=CC3C23CC3)c1 (stereo unspecified)	none (no result: MITF inhib, Hedgehog inh)
O=C1c2c(O)cc(O)cc2OC(c2ccc(O)cc2)C1C1C(=O)c2c(O)cc(O)cc2OC1c1ccc(O)cc1 (stereo unspecified)	none (no result: MITF inhib, BJeLR viability)
O=C(COc1cc(Cl)c(Cl)cc1Cl)Nc1ncn[nH]1	none (no result: BJeLR viability, Hedgehog inh)
CCCc1c(C(=O)O)c(O)cc2c1C(=O)c1c(O)cccc1C2=O	none
O=C(CCCOc1ccccc1)NC1CCCCC1	none (no result: MITF inhib, Hedgehog inh)
CC1(C)CC(=O)C=C(Sc2nc3cc(Cl)ccc3s2)C1	MITF inhib inconclusive, BJeLR viability 69.0, Hedgehog inh inconclusive
COc1ccc(S(=O)(=O)Nc2cccc3c2O[C@H](CN(C)Cc2ccc(Cl)c(Cl)c2)[C@H](C)CN([C@@H](C)CO)C3=O)cc1	none
O=c1c2cc(NC(=S)NCC3CCCO3)ccc2nc2n1CCCCC2 (stereo unspecified)	none (no result: MITF inhib, Hedgehog inh)
CN1CCN2c3ncccc3Cc3ccccc3C2C1 (stereo unspecified)	none
O=C1CC(c2ccc(Cl)cc2)n2ncnc2N1 (stereo unspecified)	none (no result: MITF inhib, Hedgehog inh)
Cc1noc(C)c1NC(=O)Nc1ccc2c(c1)C(=O)N([C@H](C)CO)C[C@H](C)[C@@H](CN(C)Cc1ccc(Oc3ccccc3)cc1)O2	none
C[C@H](CO)N1C[C@H](C)[C@H](CN(C)S(=O)(=O)c2ccc(F)cc2)Oc2c(NC(=O)Nc3ccc(F)cc3)cccc2C1=O	Hedgehog inh 100.6
C[C@@H]1CN([C@H](C)CO)C(=O)c2cc(NC(=O)NC3CCCCC3)ccc2O[C@@H]1CN(C)Cc1ccc(Oc2ccccc2)cc1	Hedgehog inh 91.2
CN1C(=O)c2ccccc2NC(=O)[C@]12O[C@@H]2c1cccc(O)c1	none
FC(F)(F)C1=Nc2ccccc2N(c2ccc(Cl)c(Cl)c2)C1	none
O=C(C1CC1)N1c2ccccc2CCc2ccccc21	BJeLR viability 54.1 (no result: MITF inhib, Hedgehog inh)
CCN(CC)C(=O)c1sc(NC(=S)Nc2nc(C)cc(C)n2)c(C(=O)OC)c1C	none (no result: BJeLR viability, Hedgehog inh)
S=c1[nH]nc(CSCc2cccc3ccccc23)n1C1CCCCC1	Hedgehog inh 69.4
C[C@@H]1CC[C@]2(C(=O)O)CC[C@]3(C)C(=CCC4[C@@]5(C)CC[C@@H](O)[C@](C)(C(=O)O)C5CC[C@]43C)C2[C@H]1C (stereo partly specified)	none (no result: BJeLR viability)
COc1ccc(S(=O)(=O)Nc2cccc3c2O[C@@H](CN(C)Cc2ccc(Cl)c(Cl)c2)[C@@H](C)CN([C@H](C)CO)C3=O)cc1	Hedgehog inh 114.9
C[C@H](CO)N1C[C@H](C)[C@H](CN(C)C(=O)NC2CCCCC2)Oc2c(NS(=O)(=O)c3cccs3)cccc2C1=O	Hedgehog inh 67.8
N#Cc1c(NC(=O)C2CC(c3ccccc3O)=NO2)sc2c1CCCC2 (stereo unspecified)	none (no result: BJeLR viability, Hedgehog inh)
O=C(COc1ccc2oc3c(c2c1)CCCC3)NCCN1CCOCC1	none (no result: BJeLR viability, Hedgehog inh)
C[C@H](CO)N1C[C@H](C)[C@H](CN(C)Cc2ccc(Cl)c(Cl)c2)Oc2c(NS(=O)(=O)c3cccs3)cccc2C1=O	Hedgehog inh 98.4
Cc1ccccc1OC(C)c1nc(-c2ccccn2)no1 (stereo unspecified)	none (no result: BJeLR viability, Hedgehog inh)
CCc1ccc(C(Nc2cc(C)ccn2)c2ccc3ccc(C)nc3c2O)cc1 (stereo unspecified)	none (no result: BJeLR viability, Hedgehog inh)
CCOc1ccc(C(=O)Nc2cc(C)ccn2)cc1	BJeLR viability 89.8 (no result: MITF inhib, Hedgehog inh)
COc1cccc(NC(=O)Nc2nncs2)c1	none (no result: MITF inhib, Hedgehog inh)
CCOc1ccc(OCCSc2nc3ccccc3n2Cc2ccccc2)cc1	none (no result: MITF inhib, Hedgehog inh)
C[C@H]1CN([C@@H](C)CO)C(=O)c2cccc(NS(=O)(=O)c3ccc(F)cc3)c2O[C@H]1CN(C)Cc1ccc(Cl)c(Cl)c1	none
CC(C)(C)[C@]1(O)CCN2C[C@H]3c4ccccc4CCc4cccc(c43)[C@@H]2C1	Hedgehog inh 77.9
CC(=O)N1c2ccccc2N=C(c2ccc(C)cc2)CC1c1ccccc1 (stereo unspecified)	none (no result: MITF inhib, Hedgehog inh)
CC(=O)Nc1cc(C(=O)NCCN(C)C)ccc1Sc1ccc(C)cc1	none (no result: MITF inhib, Hedgehog inh)
C[C@@H]1CN([C@H](C)CO)C(=O)c2cccc(NS(=O)(=O)c3cccs3)c2O[C@H]1CN(C)C(=O)NC1CCCCC1	none
Cc1nnc(SC(c2ccccc2)c2ccccc2)s1	none (no result: MITF inhib, Hedgehog inh)
NCCCc1nc2cc3ccccc3cc2[nH]1	none (no result: MITF inhib, Hedgehog inh)
Cc1ccc(N(C(C)C(=O)Nc2cc(C)cc(C)c2)S(C)(=O)=O)cc1 (stereo unspecified)	none (no result: BJeLR viability, Hedgehog inh)
